# Out of some 13,000 compounds screened, about 3,200 (25%) showed an effect of 50% or more. This is one part of the list.
# Tested on: P. falciparum stage V gametocytes
# Parameters: BacTiter-Glo ATP luminescence viability of purified stage V gametocytes in 384-well plates, per cent inhibition versus DMSO
# Conditions: 48 h, 5 µM; inhibitor
row,Structure (SMILES),% Inhibition [%]
1,C=CCc1cc(Br)ccc1OCCCOc1c(C)nc(N)nc1N [TCMDC-131366],-2.875
2,O=C(NCC(NCCCNc1cc(=O)c2ccccc2[nH]1)c1cc(Br)cc(Br)c1)C1=CCCC1 (stereo not shown) [TCMDC-140317],-52.55
3,CN(C)C(=O)CCCn1c(CNCCCNc2cc(=O)c3ccccc3[nH]2)cc2c(Cl)cc(Cl)cc21 [TCMDC-140466],-27.37
4,FC(F)(F)c1ccc2[nH]c(-c3cccc(-c4ccc(CNCCN5CCNCC5)cc4)c3)nc2c1 [TCMDC-132872],109.9
5,CC(C)(C)[C@@H](Nc1ccc(C#N)c2ccccc12)C(=O)NC1(Cc2ccc(O)cc2)CCCC1 [TCMDC-136782],18.1
6,O=C(Cc1cnc[nH]1)Nc1cccc(-c2cccc(-c3nc4ccccc4[nH]3)c2)c1 [TCMDC-136940],-12.56
7,COc1cccc(C(=O)Nc2sc3c(c2C(N)=O)CCCC3)c1OC [TCMDC-123542],-31.1
8,NCCCCNc1cc(-c2ccnc(Nc3cccc(Cl)c3)n2)ccn1 [TCMDC-134683],70.36
9,c1ccc(-c2nc(NCCCn3ccnc3)cc(-c3ccncc3)n2)cc1 [TCMDC-125417],49.28
10,Cc1ccc2cc(NCCCCCCCCON3C(N)=NC(N)=NC34CCCCC4)ccc2n1 [TCMDC-140362],9.593
11,Cc1cccc2[nH]c(-c3ccc(-c4ccc(CN5CCN(CCN6CCOCC6)CC5)cc4)cc3)nc12 [TCMDC-133931],6.93
12,O=C(NCc1cc2c(cc1Cl)OCO2)c1ccc(CNC2CCN(Cc3ccccc3)CC2)cc1 [TCMDC-140786],7.44
13,COc1cc(C)nc2ccc(NC(=O)Nc3cccc4ccccc34)cc12 [TCMDC-139397],-27.18
14,CCN(CC)CCCOc1ccc(Nc2nccc(-c3c(-c4cccc(NC(=O)c5c(F)cccc5F)c4)nn4ccccc34)n2)cc1F [TCMDC-135920],94.91
15,Cc1cnc(C(=O)Nc2cccc(-c3csc(-c4nc5ccccc5[nH]4)c3)c2)cn1 [TCMDC-132401],-83.32
16,CCCc1cc2c3c(N)nc(N)nc3ccc2n1CC [TCMDC-137946],108
17,O=C(C=Cc1cccc(F)c1)NC1CCC(CCN2CCc3ccc(-c4cnccn4)cc3CC2)CC1 (stereo not shown) [TCMDC-140326],-57.13
18,O=C(Nc1cccc(CN2CCCN(Cc3ccsc3)CC2)c1)c1ccc(-c2ccccc2)cc1 [TCMDC-141840],82.52
19,COc1cccc(NC(=O)Nc2ccc(-c3oc(C(=O)NCC(c4ccccc4)N(C)C)cc3-c3ccncc3)cc2)c1 (stereo not drawn) [TCMDC-135783],-10.27
20,Cn1ccnc1S(=O)(=O)CCNCc1ccc(-c2ccc3ncnc(Nc4ccc(OCc5cccc(F)c5)c(Cl)c4)c3c2)o1 [TCMDC-138564],21.76
21,Fc1ccc(-c2cc(NCCCn3ccnc3)nc(-c3cccnc3)n2)cc1 [TCMDC-123785],9.204
22,CCn1c(-c2nonc2N)nc2c(-c3ccccc3)ncc(OCCCCNCCc3ncc[nH]3)c21 [TCMDC-136000],104.7
23,COc1ccc(Cn2c(Nc3cccc(C(F)(F)F)c3)nc3cc(C(=O)NC(C)C)cnc32)cc1Cl [TCMDC-138556],8.056
24,CC1(C)N=C(N)N=C(N)N1c1ccc(Oc2ccc(Cl)cc2)c(Cl)c1 [TCMDC-123522],76.9
25,O=C(/C=C/c1ccc(I)cc1)NCCCCCN1CCC(c2c[nH]c3ccccc23)CC1 [TCMDC-139198],49.23

row,Structure (SMILES),% Inhibition [%]
1,Cc1ccc(CN2CCC(C(=O)Nc3ccc(-c4cc5ccccc5[nH]4)cc3)CC2)o1 [TCMDC-124634],-0.9664
2,N=C(N)NN=CC(=O)Nc1ccc(Br)cc1 [TCMDC-137562],-7.978
3,O=C(Nc1ccnc(-c2cccnc2)n1)c1cc(C(F)(F)F)cc(C(F)(F)F)c1 [TCMDC-124516],40.18
4,CCOc1cc2ncnc(Nc3ccc(OCc4c(F)cccc4F)c(OC)c3)c2cc1OCC [TCMDC-131911],15.37
5,CC(=O)Nc1ccc2[nH]cc(C3CCN(CCC4CCN(C(=O)/C=C/c5ccc(Cl)c(Cl)c5)CC4)CC3)c2n1 [TCMDC-140113],-31.57
6,C[C@H](NC(=O)c1c(CN2CCC(N3CCCCC3)CC2)c(-c2ccccc2)nc2cc(O)ccc12)C1CCCCC1 [TCMDC-140408],25.99
7,COc1ccc2nccc([C@@H](O)CN3CCC(NC(=O)Cc4cccc5c(Br)cccc45)CC3)c2c1 [TCMDC-141111],22.03
8,CCCN(C(=O)c1ccccc1C)c1nnc(-c2ccccc2C)s1 [TCMDC-124386],7.474
9,COc1cccc(-c2ccc(C(=O)NC3CCN(Cc4ccc(N(C)C)cc4)CC3)s2)c1 [TCMDC-134330],105
10,Cc1ccc(Cn2ncc(N3CCNCC3)c(Cl)c2=O)cc1NC(=O)Nc1ccc(-c2ccccc2)cc1 [TCMDC-141921],40.54
11,COc1ccc(-c2ccc(CNC3Cc4ccccc4C3)cc2)cc1S(=O)(=O)NCCN1CCCC1 [TCMDC-132472],95.39
12,O=C(N[C@@H](Cc1ccccc1)C(=O)NC1CCCCC1)c1ccc(O)c(-c2ccc(Cl)c(Cl)c2)c1 [TCMDC-140824],35.45
13,O=C(N[C@@H](CC1CCCCC1)C(=O)NCCN1CCCC1)c1ccc(O)c(-c2cccc(C(F)(F)F)c2)c1 [TCMDC-140811],39
14,Cc1cc(N(C)CCCN(C)C)nc(Nc2ccc(Br)cc2)n1 [TCMDC-136888],36.7
15,CC(NC(=O)c1cc(-c2ccccc2)nc2c1cnn2C(C)C)C1CC1 (stereo not shown) [TCMDC-125054],5.318
16,O=S(=O)(Nc1cccc(CCN2CCC(N3CCCCC3)CC2)c1)c1ccc(-c2ccccc2)cc1 [TCMDC-134071],47.75
17,O=C(Nc1ccc(-c2nc3cc4ccccc4cc3[nH]2)cc1)c1cccc(Br)c1 [TCMDC-123806],-9.366
18,COc1cccc(CNC(=O)c2cccc(-c3ccc(CN4CCC(N5CCCC5)CC4)cc3)n2)c1 [TCMDC-134416],30.7
19,CN(Cc1cccc(F)c1)C1CCN(c2cc(NC(=O)c3ccc(F)cc3)ccn2)C1 (stereo not shown) [TCMDC-135004],-24.42
20,O=C(O)C(F)(F)F.c1ccc(CCNCc2ccc(-c3cccc(-c4nc5ccccc5[nH]4)c3)cc2)nc1 [TCMDC-132537],93.06
21,COc1cc2nc(N(C)Cc3cccc(I)c3)nc(N)c2cc1OC [TCMDC-131898],-39.77
22,Clc1cc(Cl)c2c(c1)C(NCCCNc1nc3ccccc3[nH]1)CCO2 (stereo not shown) [TCMDC-139802],-25.37
23,Cc1ccc2nc(-c3ccc(C(=O)NC4CCN(Cc5ccccc5)CC4)s3)[nH]c2c1 [TCMDC-140399],-1.012
24,COc1cccc(OC)c1OCCCOc1c(C)nc(N)nc1N [TCMDC-131352],5.526
